The record followed here is PubChem BioAssay (NCATS).

Values joined by “and” are separate entries in the source; they are usually repeats but may differ in a detail not shown here. Identical values can stand only once. Unmarked numbers belong to inactive results. Results filed as inconclusive are left out. Active and inactive are the calls of the source. Calls follow the shape of the dose curve; as a rule, active = well fitted curve in the direction sought with a large enough effect; inconclusive = small, poorly fitted or top-dose-only effect, or another doubt; inactive = no such curve, though single readings can be large; an effect the other way counts as inactive or inconclusive.

For experiment [1], the target named is T1, Hexokinase-4 (Homo sapiens) + Glucokinase regulatory protein (Homo sapiens) (UniProt P35557+Q14397). Put plainly: qHTS assay for inhibitors of recombinant human GCK-GKRP interaction: Diaphorase-coupled assay (AID 743205). An outline of the steps:
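A kinetic fluorescence read (Ex 525/Em 590 nm, every minute for 30 minutes) tracked resorufin from a G6PDH-diaphorase coupled GCK reaction. It contained 10 nM GST-GCK, 10 nM FLAG-GKRP, 5 mM glucose, 0.4 mM ATP in Hepes pH 7.6. Normalized to with/without-enzyme DMSO controls.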

The target of experiment [2] is T1, Hexokinase-4 (Homo sapiens) + Glucokinase regulatory protein (Homo sapiens). Put plainly: qHTS assay for inhibitors of recombinant human GCK-GKRP interaction: ADP-Glo assay (AID 743206).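 Also: plate controls were DMSO plus enzyme for no effect and no enzyme for full effect.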 Put shortly: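 Pin-transferred compounds meet a 15 nM GST-GCK/15 nM FLAG-GKRP/2 uM S6P mix (dispense concentrations). ATP is then added to 0.4 mM final with 5 mM glucose, and the reaction runs 60 min at room temperature. ADP is quantified luminescently.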

For experiment [3] the target is unchanged. Put plainly: qHTS assay for inhibitors of recombinant human GCK-GKRP interaction: HTRF assay (AID 743207). Also: potency is read from the fitted curve at half-maximal effect. Put shortly:
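After 60 min equilibration at room temperature with anti-FLAG XL665 and anti-GST antibodies, FRET ratio (665/615 nm, excitation 320 nm) was read. Proteins: GST-GCK and FLAG-GKRP, each 5 nM, plus 2 uM S6P, pH 7.1 buffer; GCK-free wells define minimum signal.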

Experiment [4] can be described thus: qHTS Assay for Identifying Gametocytocidal Compounds (AID 743244). Also: potency is read from the fitted curve at half-maximal effect.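 As to max response: % is scaled to controls: 0 for no effect and ±100 for the full control effect; actives lower the fluorescent signal which means gametocytes are killed.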 Particulars: P. falciparum 3D7 stage III-V gametocytes, alamarBlue, 72 h; max response: active compounds read low. An outline of the steps: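 Compounds are pinned into medium, gametocytes (stage III–V, 3D7, 20,000 cells/well) added, and plates held 72 h at 37 °C in 5% CO2. AlamarBlue follows for 24 h before fluorescence reading.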

Experiment [5] in a line: qHTS assay for measurement of the activity of small molecule inhibitors on Zika virus induced Caspase-3 activity in human iPSC derived neural progenitor cells (hNPCs) (AID 1224857). Also: % of control where 0% means no effect; nearly all actives have a fitted effect of over 65% in size. An outline of the steps:
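Pretreat hNPCs with compound 1 h; infect ZIKV 2 FFU/cell; 6 h 37 C, 5% CO2; Caspase-Glo 3/7, 30 min RT; luminescence; normalize to no-virus and virus-only wells.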

The nature of experiment [6]: qHTS assay for measurement of the activity of small molecule inhibitors on Zika virus induced Caspase-3 activity in human astrocytoma cells (AID 1224859).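 Also: plate controls were ZIKV-infected untreated cells for no effect and uninfected cells for full effect.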 An outline of the steps:
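Human SNB-19 astrocytoma cells in RPMI 1640 with 10% FBS receive compound one hour ahead of Zika virus at 2 FFU/cell. After 6 h infection, caspase-3/7 activity is detected by Caspase-Glo luminescence.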

Experiment [7] is described as follows: qHTS assay to identify small molecule inhibitors of chordoma cells - UCH-1 (AID 1259355). Also: % is scaled to controls: 0 for no effect and ±100 for the full control effect; nearly all actives have a fitted effect of over 55% in size. Put shortly: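 A 48hr growth-inhibition format: each drug tested at 15 concentrations together with added auranofin, camptothecin, doxorubicin, rubitecan and topotecan, with cell viability quantified as CellTiter-Glo luminescence.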
Experiment [8] in a line: qHTS assay to identify small molecule inhibitors of chordoma cells - UCH-2 (AID 1259356). Also: series mostly up to about 46 µM; % is scaled to controls: 0 for no effect and ±100 for the full control effect.

T1 sequence (P35557 whole entry, looked up): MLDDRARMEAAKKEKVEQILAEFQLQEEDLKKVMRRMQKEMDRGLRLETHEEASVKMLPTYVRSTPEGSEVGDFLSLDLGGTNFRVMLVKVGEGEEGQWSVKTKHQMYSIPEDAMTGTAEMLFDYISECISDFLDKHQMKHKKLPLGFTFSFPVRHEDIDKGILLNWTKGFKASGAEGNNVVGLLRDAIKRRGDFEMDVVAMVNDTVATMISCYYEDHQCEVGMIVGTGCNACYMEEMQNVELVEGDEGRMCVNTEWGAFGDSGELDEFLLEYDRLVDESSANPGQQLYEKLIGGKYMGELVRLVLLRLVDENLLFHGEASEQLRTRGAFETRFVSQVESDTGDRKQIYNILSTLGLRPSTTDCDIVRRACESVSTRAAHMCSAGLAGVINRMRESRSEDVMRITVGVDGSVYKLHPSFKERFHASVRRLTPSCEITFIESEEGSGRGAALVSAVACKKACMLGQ
T1 sequence (Q14397 whole entry, looked up): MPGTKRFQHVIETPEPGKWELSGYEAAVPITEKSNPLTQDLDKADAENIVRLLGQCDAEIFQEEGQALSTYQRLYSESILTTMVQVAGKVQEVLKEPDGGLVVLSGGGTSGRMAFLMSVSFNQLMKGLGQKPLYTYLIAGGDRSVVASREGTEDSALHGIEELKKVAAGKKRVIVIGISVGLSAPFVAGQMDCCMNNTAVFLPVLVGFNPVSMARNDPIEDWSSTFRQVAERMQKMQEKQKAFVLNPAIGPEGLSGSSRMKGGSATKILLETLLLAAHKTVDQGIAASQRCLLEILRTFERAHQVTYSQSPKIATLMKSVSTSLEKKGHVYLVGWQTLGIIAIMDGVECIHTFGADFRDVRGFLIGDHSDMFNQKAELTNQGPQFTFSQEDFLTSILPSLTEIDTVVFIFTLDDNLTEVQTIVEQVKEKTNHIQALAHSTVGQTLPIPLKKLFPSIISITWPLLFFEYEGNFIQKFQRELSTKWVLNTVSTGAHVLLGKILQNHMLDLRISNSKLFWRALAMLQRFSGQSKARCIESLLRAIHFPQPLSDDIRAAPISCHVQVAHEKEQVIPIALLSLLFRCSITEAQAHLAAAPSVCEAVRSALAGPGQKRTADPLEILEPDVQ

As for `NC(=O)c1cn(Cc2c(F)cccc2F)nn1`, the result in experiment [1], in experiment [2], in experiment [5] and in experiment [6] was inactive. Besides, the Potency result in experiment [3], in experiment [7] and in experiment [8] was “inactive” each time. Further, in experiment [4], the max response was 3.65% and -7.75%.

On to `CCOC(=O)C1=C(C)NC(C)=C(C(=O)OC)C1c1cccc([N+](=O)[O-])c1` (stereo unspecified), for which the outcome in experiment [1], in experiment [2], in experiment [5] and in experiment [6] was inactive. Also, the Potency entry in experiment [3], in experiment [7] and in experiment [8] was “inactive” throughout. In experiment [4], the max response was 5.7%.

On to `CCCCCCCC/C=C\CCCCCCCC(=O)NCc1ccc(O)c(OC)c1`, for which the outcome in experiment [1], in experiment [2], in experiment [5] and in experiment [6] was inactive. Besides, the Potency result in experiment [3], in experiment [7] and in experiment [8] was “inactive” in each case. Further, the max response in experiment [4] was 0.654% and 9.43%.

Turning to `CCOC(=O)c1cnc2c(cnn2CC)c1NN=C(C)C`, the result in experiment [1], in experiment [2], in experiment [5] and in experiment [6] was inactive. The Potency result in experiment [3], in experiment [7] and in experiment [8] was “inactive” in each case. The max response in experiment [4] was 1.49% and 6.62%.

`NC(=O)c1ncn([C@@H]2O[C@H](CO)[C@@H](O)[C@H]2O)c1O`: the outcome in experiment [1], in experiment [2], in experiment [5] and in experiment [6] was inactive. The Potency entry in experiment [3], in experiment [7] and in experiment [8] was “inactive” each time. Also, the max response in experiment [4] is 13.6%.

`COCCc1ccc(OCC(O)CNC(C)C)cc1` (stereo unspecified): the result in experiment [1], in experiment [2], in experiment [5] and in experiment [6] was inactive. Moreover, the Potency entry in experiment [3], in experiment [7] and in experiment [8] was “inactive” each time. The max response in experiment [4] was -3.26% and -1.45% and -10.9%.

Turning to `CCCN(CCC)C(=O)C(CCC(=O)O)NC(=O)c1ccccc1` (stereo unspecified), the outcome in experiment [1], in experiment [2], in experiment [5] and in experiment [6] was inactive. For the same compound, the Potency entry in experiment [3], in experiment [7] and in experiment [8] was “inactive” each time. Besides, in experiment [4], the max response is 9.09% and 23.8%.

As for `CCO/C([O-])=N/c1c[n+](N2CCOCC2)no1`, the result in experiment [1], in experiment [2], in experiment [5] and in experiment [6] was inactive. The Potency result in experiment [3], in experiment [7] and in experiment [8] was “inactive” each time. The max response in experiment [4] was -5.19%.

Consider `CC1=C(C)C(=O)C(CCCCC#CCCCC#CCO)=C(C)C1=O`, for which the outcome in experiment [1], in experiment [2], in experiment [5] and in experiment [6] was inactive. The Potency entry in experiment [3], in experiment [7] and in experiment [8] was “inactive” in each case. In experiment [4], the Potency was 14.1 µM (active).

As to `CC(C)NNC(=O)c1ccncc1`, the result in experiment [1], in experiment [2], in experiment [5] and in experiment [6] was inactive. Further, the Potency result in experiment [3], in experiment [7] and in experiment [8] was “inactive” each time. Also, the max response in experiment [4] is -4.04% and 10%.

For `NC(Cc1ccc(Cl)cc1)C(=O)O` (stereo unspecified), the result in experiment [1], in experiment [2], in experiment [5] and in experiment [6] was inactive. Moreover, the Potency result in experiment [3], in experiment [7] and in experiment [8] was “inactive” throughout. The max response in experiment [4] was 3.16%.

As to `CC(=O)OC(C)C[N+](C)(C)C` (stereo unspecified), the result in experiment [1], in experiment [2], in experiment [5] and in experiment [6] was inactive. For the same compound, the Potency entry in experiment [3], in experiment [7] and in experiment [8] was “inactive” throughout. Moreover, in experiment [4], the max response was -4.19% and 23.1%.

Regarding `CCCNC(C)C(=O)Nc1ccccc1C` (stereo unspecified), the outcome in experiment [1], in experiment [2], in experiment [5] and in experiment [6] was inactive. Besides, the Potency result in experiment [3], in experiment [7] and in experiment [8] was “inactive” each time. The max response in experiment [4] is 7.26% and 27.6%.

With `C[N+](C)(C)CCOC(N)=O`, the result in experiment [1], in experiment [2], in experiment [5] and in experiment [6] was inactive. The Potency entry in experiment [3], in experiment [7] and in experiment [8] was “inactive” each time. Further, the max response in experiment [4] was 20.5% and 14.2%.

For the compound `CC(C)(C)NCC(O)c1cc(O)cc(O)c1` (stereo unspecified), the result in experiment [1], in experiment [2], in experiment [5] and in experiment [6] was inactive. Also, the Potency result in experiment [3], in experiment [7] and in experiment [8] was “inactive” each time. Besides, the max response in experiment [4] was -9.6% and 12.9%.

For the compound `C(=C\c1ccccc1)/CN1CCN(C(c2ccccc2)c2ccccc2)CC1`, the result in experiment [1], in experiment [2], in experiment [5] and in experiment [6] was inactive. The Potency result in experiment [3], in experiment [7] and in experiment [8] was “inactive” each time. Besides, the max response in experiment [4] is -4.21% and 5.87%.

On to `CCN(CC)CC(=O)Nc1c(C)cccc1C`, for which the outcome in experiment [1], in experiment [2], in experiment [5] and in experiment [6] was inactive. Further, the Potency entry in experiment [3], in experiment [7] and in experiment [8] was “inactive” each time. In addition, the max response in experiment [4] is 0.639% and 6.44%.

As to `Brc1c(NC2=NCCN2)ccc2nccnc12`, the outcome in experiment [1], in experiment [2], in experiment [5] and in experiment [6] was inactive. Besides, the Potency result in experiment [3], in experiment [7] and in experiment [8] was “inactive” each time. In experiment [4], the max response was -8.09% and 19.7%.

Turning to `CN(C)[C@@H]1C(=O)C(C(N)=O)=C(O)[C@@]2(O)C(=O)C3=C(O)c4c(O)ccc(Cl)c4[C@@H](O)[C@H]3C[C@@H]12`, the result in experiment [1], in experiment [2], in experiment [5] and in experiment [6] was inactive. Moreover, the Potency in experiment [3] was 12.6 µM (active). In addition, the max response in experiment [4] was -7.62% and 22.4%. For the same compound, the Potency result in experiment [7] and in experiment [8] was “inactive” each time.

Consider `CN1CCN(CC(=O)N2c3ccccc3C(=O)Nc3cccnc32)CC1`, for which the result in experiment [1], in experiment [2], in experiment [5] and in experiment [6] was inactive. Moreover, the Potency result in experiment [3], in experiment [7] and in experiment [8] was “inactive” throughout. Moreover, in experiment [4], the max response was 0.314% and 3.31%.

`O=C(O)CN(CCOCCOCCN(CC(=O)O)CC(=O)O)CC(=O)O`: the result in experiment [1], in experiment [2], in experiment [5] and in experiment [6] was inactive. Further, the Potency entry in experiment [3], in experiment [7] and in experiment [8] was “inactive” each time. Moreover, the max response in experiment [4] was -5.05% and 25.1%.

As for `O=C(O)CN(CCN(CC(=O)O)CC(=O)O)CCN(CC(=O)O)CC(=O)O`, the result in experiment [1], in experiment [2], in experiment [5] and in experiment [6] was inactive. The Potency entry in experiment [3], in experiment [7] and in experiment [8] was “inactive” each time. In addition, the max response in experiment [4] is 13% and 27.1%.
